Measurements as given in article PMC7862700, “An all-to-all approach to the identification of sequence-specific readers for epigenetic DNA modifications on cytosine”.

How the values were obtained:
Assay in all cases: DAPPL (digital affinity profiling via proximity ligation, sequencing); 10 mM Tris-HCl pH 7.5, 50 mM NaCl, 1 mM DTT, 4% glycerol, room temperature, 30 min; GST-TFs on glutathione beads, 16-mer random dsDNA library, 0.1% formaldehyde crosslink after washing; high values mean tight binding
Conditions in all cases: protein: recombinant; tags: N-terminal GST; dsDNA, one strand shown
GABPA = biological target: T1, GABPA (Homo sapiens, UniProt Q06546 1-454)
T1 sequence: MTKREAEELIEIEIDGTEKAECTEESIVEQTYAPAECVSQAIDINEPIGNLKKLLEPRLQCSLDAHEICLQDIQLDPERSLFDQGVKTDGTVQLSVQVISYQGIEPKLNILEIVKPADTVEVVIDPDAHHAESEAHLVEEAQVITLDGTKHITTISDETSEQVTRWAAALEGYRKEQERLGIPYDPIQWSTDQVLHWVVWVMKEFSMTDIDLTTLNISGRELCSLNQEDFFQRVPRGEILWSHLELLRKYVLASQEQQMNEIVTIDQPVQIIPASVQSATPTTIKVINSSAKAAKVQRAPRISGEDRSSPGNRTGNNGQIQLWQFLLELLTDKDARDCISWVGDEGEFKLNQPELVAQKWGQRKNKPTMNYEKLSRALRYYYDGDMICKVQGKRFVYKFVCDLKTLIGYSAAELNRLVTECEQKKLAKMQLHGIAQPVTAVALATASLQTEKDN
Outline: (§1)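 GST fusions of human transcription factors were expressed in yeast and captured with glutathione beads. Once given DNA barcodes and pooled alongside a tag-only sample, they were incubated for 30 min at room temperature with 200 nmole of a random double-stranded 16-mer DNA library in Tris/NaCl/DTT/glycerol buffer, then washed, crosslinked (0.1% formaldehyde), proximity-ligated, PCR-amplified and sequenced on an Illumina NextSeq500. The binding signal of each hexamer is its read frequency for a factor divided by its frequency for the tag-only sample.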

ERG = biological target: T2, ERG (Homo sapiens, UniProt P11308 1-479)
T2 sequence: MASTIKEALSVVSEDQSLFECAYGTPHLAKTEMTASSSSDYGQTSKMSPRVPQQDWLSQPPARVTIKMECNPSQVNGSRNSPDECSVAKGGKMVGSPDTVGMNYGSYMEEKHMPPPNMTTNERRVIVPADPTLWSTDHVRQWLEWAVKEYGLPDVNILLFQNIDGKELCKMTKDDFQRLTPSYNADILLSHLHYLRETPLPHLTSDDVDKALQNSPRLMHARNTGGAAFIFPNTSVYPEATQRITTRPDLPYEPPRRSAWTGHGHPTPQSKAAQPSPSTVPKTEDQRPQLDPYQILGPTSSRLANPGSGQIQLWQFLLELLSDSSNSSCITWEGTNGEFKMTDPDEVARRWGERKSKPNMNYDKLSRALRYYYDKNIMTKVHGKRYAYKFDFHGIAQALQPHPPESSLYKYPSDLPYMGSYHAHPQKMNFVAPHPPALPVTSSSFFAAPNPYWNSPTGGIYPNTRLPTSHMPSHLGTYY
Outline: as §1

ELF1 = ELF1 (Homo sapiens, UniProt P32519 1-619)
Outline: as §1

EHF = biological target: T3, EHF (Homo sapiens, UniProt Q9NZC4 1-300)
T3 sequence: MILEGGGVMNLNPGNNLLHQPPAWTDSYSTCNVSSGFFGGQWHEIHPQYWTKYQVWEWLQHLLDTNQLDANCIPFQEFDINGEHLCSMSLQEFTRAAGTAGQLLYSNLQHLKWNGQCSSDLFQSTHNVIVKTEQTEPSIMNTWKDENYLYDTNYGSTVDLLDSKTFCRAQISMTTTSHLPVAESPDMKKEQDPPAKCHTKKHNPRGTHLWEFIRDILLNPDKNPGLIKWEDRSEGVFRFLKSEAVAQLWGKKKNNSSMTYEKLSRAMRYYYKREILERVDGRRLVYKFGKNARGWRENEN
Outline: as §1

SPIB = SPIB (Homo sapiens, UniProt Q01892 1-262)
Outline: as §1

ETV5 = ETV5 (Homo sapiens, UniProt P41161 1-510)
Outline: as §1

ELK4 = biological target: T4, ELK4 (Homo sapiens, UniProt P28324-2 1-405)
T4 sequence: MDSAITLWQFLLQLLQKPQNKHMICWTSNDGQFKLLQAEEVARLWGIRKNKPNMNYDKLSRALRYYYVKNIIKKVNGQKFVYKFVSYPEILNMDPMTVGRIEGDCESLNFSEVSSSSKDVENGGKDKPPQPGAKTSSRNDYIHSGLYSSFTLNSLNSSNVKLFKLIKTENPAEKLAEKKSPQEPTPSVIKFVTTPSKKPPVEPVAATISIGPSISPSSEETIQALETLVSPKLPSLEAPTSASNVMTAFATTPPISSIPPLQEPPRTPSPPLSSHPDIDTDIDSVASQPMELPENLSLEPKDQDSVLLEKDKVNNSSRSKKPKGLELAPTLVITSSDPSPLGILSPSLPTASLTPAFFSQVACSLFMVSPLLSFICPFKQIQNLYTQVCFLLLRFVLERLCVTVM
Outline: as §1

ELF3 = biological target: T5, ELF3 (Homo sapiens, UniProt P78545 1-371)
T5 sequence: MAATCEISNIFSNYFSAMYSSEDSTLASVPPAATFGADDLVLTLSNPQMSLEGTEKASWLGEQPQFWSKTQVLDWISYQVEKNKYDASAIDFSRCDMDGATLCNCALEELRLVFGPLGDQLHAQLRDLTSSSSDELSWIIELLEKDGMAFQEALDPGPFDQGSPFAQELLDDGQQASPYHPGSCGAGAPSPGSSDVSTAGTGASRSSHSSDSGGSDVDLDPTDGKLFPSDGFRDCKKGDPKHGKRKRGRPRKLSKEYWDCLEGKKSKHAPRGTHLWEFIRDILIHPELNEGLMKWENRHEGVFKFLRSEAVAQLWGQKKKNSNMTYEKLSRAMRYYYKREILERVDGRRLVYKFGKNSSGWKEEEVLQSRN
Outline: as §1

ETV1 = ETV1 (Homo sapiens, UniProt P50549 1-477)
Outline: as §1

ERF = biological target: T6, ERF (Homo sapiens, UniProt P50548 1-548)
T6 sequence: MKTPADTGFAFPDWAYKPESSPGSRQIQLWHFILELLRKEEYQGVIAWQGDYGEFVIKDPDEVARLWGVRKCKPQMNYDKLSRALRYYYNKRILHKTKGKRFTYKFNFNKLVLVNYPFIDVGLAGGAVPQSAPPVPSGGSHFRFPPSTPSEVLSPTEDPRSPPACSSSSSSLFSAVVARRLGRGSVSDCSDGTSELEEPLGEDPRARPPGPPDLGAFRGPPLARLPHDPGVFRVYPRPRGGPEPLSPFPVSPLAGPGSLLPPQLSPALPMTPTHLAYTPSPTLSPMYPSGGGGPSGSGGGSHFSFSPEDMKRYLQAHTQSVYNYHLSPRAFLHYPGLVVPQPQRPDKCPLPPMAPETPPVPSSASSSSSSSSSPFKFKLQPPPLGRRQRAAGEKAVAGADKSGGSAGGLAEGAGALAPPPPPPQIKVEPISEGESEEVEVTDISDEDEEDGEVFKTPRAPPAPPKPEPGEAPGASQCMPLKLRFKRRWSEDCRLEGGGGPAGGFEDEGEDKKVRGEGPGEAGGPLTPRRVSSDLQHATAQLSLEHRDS
Outline: as §1

ETV3L = biological target: T7, ETV3L (Homo sapiens, UniProt Q6ZN32 1-361)
T7 sequence: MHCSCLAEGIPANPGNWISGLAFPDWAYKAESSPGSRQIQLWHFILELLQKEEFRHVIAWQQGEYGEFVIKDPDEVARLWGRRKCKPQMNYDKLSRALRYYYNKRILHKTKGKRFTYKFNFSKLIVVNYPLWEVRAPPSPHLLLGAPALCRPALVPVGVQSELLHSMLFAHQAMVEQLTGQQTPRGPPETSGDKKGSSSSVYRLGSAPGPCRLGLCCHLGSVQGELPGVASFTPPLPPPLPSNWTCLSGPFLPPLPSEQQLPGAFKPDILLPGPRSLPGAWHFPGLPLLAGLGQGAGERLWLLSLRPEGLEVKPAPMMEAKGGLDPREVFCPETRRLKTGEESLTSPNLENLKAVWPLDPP
Outline: as §1

ETV3 = biological target: T8, ETV3 (Homo sapiens, UniProt P41162-2 1-143)
T8 sequence: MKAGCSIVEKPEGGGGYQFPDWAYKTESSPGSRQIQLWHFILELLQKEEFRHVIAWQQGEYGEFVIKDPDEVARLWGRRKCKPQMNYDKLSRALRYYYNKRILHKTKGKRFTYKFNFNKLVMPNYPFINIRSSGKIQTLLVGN
Outline: as §1

Sequence of ETV1 (P50549 whole entry): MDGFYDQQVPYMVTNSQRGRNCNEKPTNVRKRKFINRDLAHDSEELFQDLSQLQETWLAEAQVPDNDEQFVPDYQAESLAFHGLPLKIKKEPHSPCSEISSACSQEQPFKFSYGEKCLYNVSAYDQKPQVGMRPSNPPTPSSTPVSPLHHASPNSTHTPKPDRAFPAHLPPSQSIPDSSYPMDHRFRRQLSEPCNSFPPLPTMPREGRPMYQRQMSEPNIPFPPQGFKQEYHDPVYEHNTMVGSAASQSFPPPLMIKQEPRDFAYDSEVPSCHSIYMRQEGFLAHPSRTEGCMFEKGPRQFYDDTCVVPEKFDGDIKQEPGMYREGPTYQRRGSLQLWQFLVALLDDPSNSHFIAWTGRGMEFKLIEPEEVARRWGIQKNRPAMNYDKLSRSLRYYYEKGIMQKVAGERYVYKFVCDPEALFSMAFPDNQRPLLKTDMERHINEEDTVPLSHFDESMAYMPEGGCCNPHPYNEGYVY
Sequence of SPIB (Q01892 whole entry): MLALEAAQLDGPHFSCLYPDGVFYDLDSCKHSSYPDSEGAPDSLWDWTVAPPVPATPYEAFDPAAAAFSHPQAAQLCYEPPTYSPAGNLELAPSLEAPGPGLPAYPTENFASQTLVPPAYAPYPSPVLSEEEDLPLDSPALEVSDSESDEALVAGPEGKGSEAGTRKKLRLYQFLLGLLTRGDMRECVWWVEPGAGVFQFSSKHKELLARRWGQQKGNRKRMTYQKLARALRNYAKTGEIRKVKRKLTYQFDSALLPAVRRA
Sequence of ELF1 (P32519 whole entry): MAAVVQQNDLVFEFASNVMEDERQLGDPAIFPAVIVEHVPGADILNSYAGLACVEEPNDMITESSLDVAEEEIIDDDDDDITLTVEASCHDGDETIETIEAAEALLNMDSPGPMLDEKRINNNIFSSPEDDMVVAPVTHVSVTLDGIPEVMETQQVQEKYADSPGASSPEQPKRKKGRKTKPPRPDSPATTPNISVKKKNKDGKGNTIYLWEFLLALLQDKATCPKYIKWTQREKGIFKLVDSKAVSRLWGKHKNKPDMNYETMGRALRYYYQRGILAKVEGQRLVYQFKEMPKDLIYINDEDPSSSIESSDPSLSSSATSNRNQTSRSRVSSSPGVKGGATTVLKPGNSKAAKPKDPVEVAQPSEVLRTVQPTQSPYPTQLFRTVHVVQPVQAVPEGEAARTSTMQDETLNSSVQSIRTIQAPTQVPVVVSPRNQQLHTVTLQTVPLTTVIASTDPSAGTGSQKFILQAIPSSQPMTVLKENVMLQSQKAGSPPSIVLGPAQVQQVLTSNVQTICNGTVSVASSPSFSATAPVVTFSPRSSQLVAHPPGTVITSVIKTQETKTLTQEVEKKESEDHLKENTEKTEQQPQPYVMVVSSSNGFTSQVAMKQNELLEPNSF
Sequence of ETV5 (P41161 whole entry): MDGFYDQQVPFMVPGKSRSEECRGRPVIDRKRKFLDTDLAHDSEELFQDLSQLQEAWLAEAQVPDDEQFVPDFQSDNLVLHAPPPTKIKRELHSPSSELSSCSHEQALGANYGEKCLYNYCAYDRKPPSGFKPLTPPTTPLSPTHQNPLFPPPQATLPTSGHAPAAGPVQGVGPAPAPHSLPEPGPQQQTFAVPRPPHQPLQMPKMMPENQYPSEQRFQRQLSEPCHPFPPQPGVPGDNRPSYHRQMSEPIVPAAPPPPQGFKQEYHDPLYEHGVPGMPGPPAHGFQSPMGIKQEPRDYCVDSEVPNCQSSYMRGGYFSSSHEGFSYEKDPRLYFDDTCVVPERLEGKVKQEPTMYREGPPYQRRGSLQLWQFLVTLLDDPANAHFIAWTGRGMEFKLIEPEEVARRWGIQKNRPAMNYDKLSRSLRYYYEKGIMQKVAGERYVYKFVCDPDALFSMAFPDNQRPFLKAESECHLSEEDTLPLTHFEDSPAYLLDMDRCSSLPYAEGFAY

For TGAAAT, the binding signal (GABPA) was 1.03 fold enrichment (6-mer frequency, TF over GST control), the binding signal (ERG) was 1.02 fold enrichment (6-mer frequency, TF over GST control) and the binding signal (ELF1) was 1 fold enrichment (6-mer frequency, TF over GST control). The binding signal (EHF) was 1.01 fold enrichment (6-mer frequency, TF over GST control), the binding signal (SPIB) was 1.01 fold enrichment (6-mer frequency, TF over GST control) and the binding signal (ETV5) was 1.07 fold enrichment (6-mer frequency, TF over GST control). The binding signal (ELK4) was 1.04 fold enrichment (6-mer frequency, TF over GST control), the binding signal (ELF3) was 1.09 fold enrichment (6-mer frequency, TF over GST control) and the binding signal (ETV1) was 1.08 fold enrichment (6-mer frequency, TF over GST control). For the same sequence, the binding signal (ERF) was 1.01 fold enrichment (6-mer frequency, TF over GST control), the binding signal (ETV3L) was 1.04 fold enrichment (6-mer frequency, TF over GST control) and the binding signal (ETV3) was 1.03 fold enrichment (6-mer frequency, TF over GST control).
